Data on 50 compounds can be found in PubChem BioAssay AID1346378 (National Center for Advancing Translational Sciences (NCATS), 2018).

Molecules are shown by their SMILES. Out of some 420,000 compounds screened, about 540 (0.13%) were called active. For the sample, actives were picked, then their nearest neighbours and some compounds at random. Unmarked numbers belong to inactive results. No stated cut-off is given here; in the data, active means activity change below about -50%; inconclusive means mostly about -30% to -49%; inactive means weaker than that.

Phosphatidylinositol 4-kinase type 2-alpha (Homo sapiens), sequence (Q9BTU6 whole entry, looked up): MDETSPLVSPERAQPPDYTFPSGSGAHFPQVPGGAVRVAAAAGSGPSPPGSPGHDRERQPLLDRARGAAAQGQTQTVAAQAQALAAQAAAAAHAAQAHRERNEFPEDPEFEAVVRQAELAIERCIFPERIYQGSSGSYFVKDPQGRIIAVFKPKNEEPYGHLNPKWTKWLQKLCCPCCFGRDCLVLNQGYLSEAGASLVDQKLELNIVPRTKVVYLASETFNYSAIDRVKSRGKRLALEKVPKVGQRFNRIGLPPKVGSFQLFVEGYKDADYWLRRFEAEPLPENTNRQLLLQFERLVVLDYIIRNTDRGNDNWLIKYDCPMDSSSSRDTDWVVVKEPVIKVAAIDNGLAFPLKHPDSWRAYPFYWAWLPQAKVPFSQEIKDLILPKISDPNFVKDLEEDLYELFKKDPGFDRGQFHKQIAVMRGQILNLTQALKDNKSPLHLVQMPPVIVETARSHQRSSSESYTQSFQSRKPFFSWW

The test has as its target Phosphatidylinositol 4-kinase type 2-alpha (Homo sapiens) (UniProt Q9BTU6). Put plainly: qHTS for small molecular inhibitors of PI4K2A.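 On activity change, negative = inhibition: -100% = wells without enzyme as full effect.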 The settings on record: purified PI4K2A, ADP-Glo luminescence, 1 h; at 76.9 µM, active compounds read low. The method, boiled down:
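Compounds are screened against recombinant PI4K2A using PI as substrate and ATP, the latter dispensed at 300 microM. Reactions run one hour at ambient temperature before ADP-Glo detection; full inhibition defined by wells lacking enzyme.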
In general terms: qHTS replaces the single test concentration by a dilution series.
As to `CC1(C)OC[C@@H](COC(=O)CCc2ccc(OC[C@@H](O)CNCCNC(=O)N3CCOCC3)cc2)O1`, the activity change, negative = inhibition is 2.53%. The value for `CCCC(=O)Nc1cc(C(=O)NCc2ccc(OC)cc2)ccc1S(=O)(=O)c1ccc(Cl)cc1` was 1.05%. The value for `Cc1cc(C)cc(OCC(=O)Nc2nc(-c3ccc(F)cc3)ns2)c1` was -6.03%; that for `CCCCNC(=O)c1ccc2c(c1)NC(=O)C(C(C)C)N2` (stereo not given) was -1.85%.

Turning to `CCOCCn1ccc2c(OCC(=O)NCc3ccc(C)cc3)cccc2c1=O`, the activity change, negative = inhibition was -5.41%. For the compound `O=C(Nc1ccccc1)c1ccc2c(c1)OCCCO2`, the activity change, negative = inhibition was -52.6% (active). The value for `NCC[C@H](O)C(=O)N[C@@H]1C[C@H](N)[C@@H](O[C@H]2O[C@H](CN)[C@@H](O)[C@H](O)[C@@H]2O)[C@H](O)[C@@H]1O[C@H]1O[C@H](CO)[C@@H](O)[C@H](N)[C@@H]1O` was “inactive”.

As to `Cc1ccc(CNC(=O)CSc2c(C)cnc3c2c(=O)n(C)c(=O)n3C)cc1`, the activity change, negative = inhibition was -1.23%. `O=C(OCc1ccccc1)c1ccc(O)cc1`: the activity change, negative = inhibition was -0.636%. The value for `CC(C)C[C@H](NC(=O)[C@H](O)[C@H](N)Cc1ccccc1)C(=O)O` was -0.0848%. With `O=C(CSc1nnc(-c2ccccc2F)o1)Nc1cccc(C(F)(F)F)c1`, the activity change, negative = inhibition was 2.53%. For the compound `CCOC(=O)c1ccc(NC(=O)Cn2cc(S(=O)(=O)Cc3ccccc3F)c3ccccc32)cc1`, the activity change, negative = inhibition is -0.867%. In the case of `COc1ccc(C2=NC3(CCCCC3)N(CC(=O)Nc3ccc(C(C)C)cc3)C2=O)cc1`, the activity change, negative = inhibition was -3.85%. The value for `CCOc1ccccc1CNC(=O)C1CCCN(S(=O)(=O)c2ccc3c(ccn3C)c2)C1` (stereo not given) was 2.73%.

Take `Cc1ccc(Oc2c(C(F)(F)F)oc3c(CN4CCCCC4)c(O)ccc3c2=O)cc1`: the activity change, negative = inhibition is -2.18%. The value for `COc1ccc(C2CC(=O)Nc3c2c(=O)nc2c(C)cccn32)cc1OC` (stereo not given) was -1.68%; that for `O=c1nc(N/N=C/c2ccco2)cn[nH]1` was -22.5%. On to `CCC(C)Cn1c(O)cc2nn(-c3nc4ccccc4s3)c(=O)c-2c1C` (stereo not given), for which the activity change, negative = inhibition was -52% (active).

`CCCOC(=O)c1c(NC(=O)c2cc3nc(-c4ccc(OC)cc4)cc(C(F)(F)F)n3n2)sc2c1CCCC2`: the activity change, negative = inhibition was -1.38%. The value for `NC1CCN(O)C1=O` (stereo not given) was 0.196%. The value for `O=C(Oc1ccc(-c2nc(-c3ccccn3)no2)cc1)c1ccccc1` was -59.2% (active); that for `COc1ccc(CNC(=O)c2cc3cccc(OC)c3oc2=O)cc1` was 3.69%; that for `O=C(O)/C(=C/c1c(C(=O)O)[nH]c2cc(Cl)cc(Cl)c12)c1ccccc1` was -3.01%. The value for `COc1cc(C(=O)N2CCN(c3ccc(Nc4ccc(C)cc4)nn3)CC2)cc(OC)c1OC` was 1.58%.

Turning to `Cc1cc(C)cc(-n2ccnc2SCC(=O)Nc2nc3ccccc3s2)c1`, the activity change, negative = inhibition is -3.54%.

Turning to `CCCCC12CN3CC(C)(CN(C1)C3c1ccc(O)c(OC)c1)C2=O` (stereo not given), the activity change, negative = inhibition is 0.484%. The value for `CC1CC2C3CCC4=CC(=O)C=C[C@]4(C)[C@@]3(F)[C@@H](O)C[C@]2(C)[C@@]1(O)C(=O)CO` (stereo not given in full) was 2.22%; that for `COc1cc(OC)c(OC)cc1/C=C/c1nc2cc3ccccc3cc2c(=O)n1-c1ccc(F)c(Cl)c1` was 1.51%.

For the compound `Cc1ccc(C(=O)COC(=O)C(Cc2c[nH]c3ccccc23)NC(=O)c2ccc(Br)cc2)cc1` (stereo not given), the activity change, negative = inhibition was 1.44%. The value for `Cc1cccc(-c2nnc(SCC(=O)N3CCCc4ccccc43)o2)c1` was 1.17%; that for `CO[C@H]1C=CO[C@@]2(C)Oc3c(C)c(O)c4c(O)c(c(/C=N/N5CCN(C)CC5)c(O)c4c3C2=O)NC(=O)/C(C)=C\C=C[C@H](C)[C@H](O)[C@@H](C)[C@@H](O)[C@@H](C)[C@H](OC(C)=O)[C@@H]1C` was -8.76%. Regarding `CCCCCn1c(=O)[nH]c2cc(C(=O)Nc3ccc(F)cc3)ccc2c1=O`, the activity change, negative = inhibition is 3.49%. Regarding `CN(Cc1ccccc1)C(=O)c1cn(C)c2ccc(S(=O)(=O)N(C)C3CCCCC3)cc2c1=O`, the activity change, negative = inhibition is 2.24%.

As to `CCOc1ccc(NC(=O)Cn2cc(C(=O)c3ccc(C)cc3)c(=O)c3cc4c(cc32)OCCO4)cc1`, the activity change, negative = inhibition was -5.72%. Take `COc1ccc(-c2onc(C)c2C)cc1S(=O)(=O)NCCc1ccccc1`: the activity change, negative = inhibition was 0.384%. In the case of `O=C(CC1C(=O)N(c2ccccc2)C(=O)N1CCc1cccs1)Nc1ccc(F)cc1` (stereo not given), the activity change, negative = inhibition is 3.68%.

For the compound `O=C1CCCc2cc(S(=O)(=O)N3CCCC(C(=O)NCc4ccccc4)C3)ccc2N1` (stereo not given), the activity change, negative = inhibition was -5.19%. The value for `COc1ccc(-c2cc(=O)oc3cc(OC(C)C(=O)NCC4CCC(C(=O)O)CC4)ccc23)cc1` (stereo not given) was -0.472%; that for `CCC(=O)N1CCc2cc(S(=O)(=O)NC(C(=O)NCCc3ccc(C)cc3)C(C)C)ccc21` (stereo not given) was -3.91%. For `Cn1c(=O)c2c(-c3ccccc3Br)n(Cc3ccccc3)cc2n(C)c1=O`, the activity change, negative = inhibition is -1.93%.

Regarding `Cc1ccccc1OCc1nc2c3cnn(-c4ccccc4F)c3ncn2n1`, the activity change, negative = inhibition was -3.76%. For `CC1=C(C(=O)OCC(C)C)C(c2ccc(OCc3ccccc3)cc2)N2C(=O)CCSC2=N1` (stereo not given), the activity change, negative = inhibition is 5.39%. The value for `O=C(NC1CC(=O)N(c2ccccc2)C1)c1ccco1` (stereo not given) was -1.35%; that for `Cc1ccc2oc(=O)c3cnn(CC(=O)NCc4ccccc4Cl)c3c2c1` was 2.09%. Regarding `O=C1Cc2cc(S(=O)(=O)Nc3ccc(OC(F)(F)F)cc3)cc3c2N1CCC3`, the activity change, negative = inhibition is -2.44%. The value for `O=C(CC1Oc2ccccc2NC1=O)NCc1ccc(F)cc1` (stereo not given) was -3.94%.

As for `Cc1ccc2ncc(C(=O)Nc3ccc(OC(F)(F)F)cc3)c(=O)n2c1`, the activity change, negative = inhibition was -0.27%. For `Cc1cc(NS(=O)(=O)c2ccc3oc(=O)c4ncn(C)c4c3c2)ccc1Br`, the activity change, negative = inhibition is 3.97%. For the compound `COC(=O)/C=C(/C)N`, the activity change, negative = inhibition is -1.85%. With `Nc1ncnc2c1cnn2C1CC(O)C(CO)O1` (stereo not given), the activity change, negative = inhibition is -25.1%.
